The whole screen tested about 190,000 compounds, of which about 930 (0.49%) were called active. This is one part of the list. Entries with a potency or affinity are not part of this list. Unmarked numbers belong to inactive results.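 The calls were made as follows: active = z-score of insulin promoter reporter brightness in nuclei below -3 at 5 µM, with at least 500 cells counted; inconclusive = wells with under 500 cells, flagged as toxic or sparse; inactive = the rest.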
experiment: decrease of insulin promoter-GFP reporter – imaging, high-content screening, mouse beta cells (AID 1628); conditions: MIN6 insulin promoter GFP reporter, at 5 µM, hits give low values

Row | Structure (SMILES) | z-score
1 | CC1(C)NC(=O)N(CCCCOc2ccc3c(c2)CCC3)C1=O | -1.15
2 | O=c1c(Cl)c2oc3ccccc3nc-2c2ccccc12 | 6.06
3 | CCOC(=O)C(C)S(=O)(=O)c1ccc(C(F)(F)F)cn1 (stereo not drawn) | -4.01 (active)
4 | Cc1nc2ccc(S(=O)(=O)NC(C(=O)N3CCC(C)CC3)C(C)C)cc2s1 (stereo not drawn) | -4.34 (active)
5 | O=C(c1cccs1)c1no[n+]([O-])c1C(=O)c1cccs1 | 3.78
6 | CCC(=O)Nc1ccc2c(c1)ncn2-c1ccccc1 | 4.96
7 | C(=N\Nc1nc(-c2ccccn2)nc2ccccc12)/c1ccccc1 | -3.55 (active)
8 | Cc1ccc2[nH]c3c(c2c1)CN(C(=O)CN1CCN(Cc2ccc4c(c2)OCO4)CC1)CC3 | -3.96 (active)
9 | CCCCNC(=S)NC(=O)c1ccc(Cl)cc1Cl | 3.14
10 | COc1ccc(Cl)cc1NC(=O)c1c(-c2ccccc2)noc1C | 18
11 | CN1C(=O)CC(N2CCN(Cc3ccc(Cl)cc3)CC2)C1=O (stereo not drawn) | 3.88
12 | CCN(CC)c1ccc(/C=C(/C#N)c2nc3ccc(C)cc3[nH]2)c(OC(C)C)c1 | 10.8
13 | O=C(Nc1ccc(N2CCN(C(=O)c3ccccc3)CC2)c(Cl)c1)c1ccc(Br)o1 | -3.01 (active)
14 | CNC(=S)NNC(=O)c1oc2nc(-c3ccccc3)cc(-c3ccco3)c2c1N | 3.41
15 | O=C(CCn1c(=O)sc2ccccc21)Nc1cccnc1 | 0.79
16 | CC1CC(C)CN(C(=O)C(NS(=O)(=O)c2ccc3c(c2)oc(=O)n3C)C(C)C)C1 (stereo not drawn) | -5.42 (active)
17 | COc1ccc(C(=O)CSc2nnc(Cn3cnc4ccccc43)o2)cc1 | -3.47 (active)
18 | CCOC(=O)c1c(NC(=O)c2ccccc2)sc2c1CCc1ccccc1-2 | -5.18 (active)
19 | CCN1C(=O)CSc2ccc(C(=O)NCc3ccccc3OC)cc21 | 3.1
20 | CN(C)c1ccc(/C=C2\CCC/C(=C\c3ccccc3)C2=O)cc1 | 3.4
21 | Nc1nnc(-c2cc3c(ccc4ccccc43)oc2=O)s1 | 8.81
22 | C=CCn1c(SCc2c(C)noc2C)nc2sc3c(c2c1=O)CCCCC3 | -4.19 (active)
23 | CCCS(=O)(=O)N1CCN(Cc2ccccc2C(F)(F)F)CC1 | -0.28
24 | Cc1ccc2nc(SCC(=O)Nc3ccc(C)c([N+](=O)[O-])c3)[nH]c2c1 | -4.5 (active)

Row | Structure (SMILES) | z-score
25 | Cn1c(=O)[nH]c(=O)c2c1nc(N1CCCCC1)n2CCCSc1nc2ccccc2s1 | 0.01
26 | COC(=O)c1ccc(C(=O)Nc2cc(Cl)ccc2Cl)cc1NC(=O)c1ccc(N(C)C)cc1 | -4.37 (active)
27 | COC(=O)[C@H]1[C@H](C(=O)OC)[C@@H](C(=O)OC)N(c2ccc(OC)cc2)[C@@H]1C(=O)OC | -4.45 (active)
28 | N#CC1=C(N)C(C#N)(C#N)[C@H](c2ccoc2)[C@H]2CN(Cc3ccccc3)CC=C12 | 5.86
29 | O=C(NC1CC1)C1CCCN1C(=O)NC1CCCCC1 (stereo not drawn) | 2.65
30 | COc1ccccc1NC(=O)CSc1nc2c(sc3ccccc32)c(=O)n1CCN(C)C | 2.23
31 | COc1ccc(-n2c(Cc3cccn3C)nnc2SCC(=O)Nc2cccc(C)c2C)cc1 | 3.05
32 | Cc1cc2nc3c(=O)n(C4CCCCC4)c(=O)[nH]c3nc2cc1N | 7.94
33 | CCCN1C(=O)/C(=C/C=C2\N(CC)c3ccccc3C2(C)C)SC1=S | 12.5
34 | COC(=O)c1ccccc1NC(=O)Cn1cnc2cc(C)c(C)cc21 | -3.24 (active)
35 | CC(C)SC1=NC(C)(C)C=C(/C=C/c2ccc(Cl)cc2Cl)N1 | 3.58
36 | CCCNc1c(F)c(F)c2c(C)c3ccccc3nc2c1F | 5.94
37 | COC(=O)N/N=C\c1cc2c(cc1Br)OCO2 | 0.97
38 | CCCCCCc1cc2cc(-c3nnc(-c4cc(OC)c(OC)c(OC)c4)o3)c(=O)oc2cc1O | 9.96
39 | Cc1ccccc1NC(=S)N(CCN(C)C)C(C)c1ccccn1 (stereo not drawn) | -6.19 (active)
40 | Cc1cc(S(=O)(=O)NC2CCCCC2)c(C)s1 | 3.49
41 | OC1(c2cccc(C(F)(F)F)c2)CCN(c2ncnc3c2[nH]c2ccc(F)cc23)CC1 | -4.94 (active)
42 | Oc1ccc(/C=N/Nc2nc(-c3ccccc3F)nc3ccccc23)c(O)c1 | 3.69
43 | O=C(Nc1cccnc1)c1ccc(S(=O)(=O)c2ccc(Cl)cc2)cc1 | 1.01
44 | Cc1cc(C)n(-c2ccc(OCC(=O)O)nn2)n1 | 3.33
45 | O=C(CN1CCCCCCC1)N/N=C/c1ccc(F)cc1F | -7.88 (active)
46 | COc1ccc(C(=O)Nc2cccnc2)cc1OC | 2.67
47 | COc1c2c(nc3ccccc13)OC(C(C)(O)COC(C)=O)C2 (stereo not drawn) | 3.26
48 | COC(=O)[C@@H](NC(=O)Nc1cccc(OC)c1)C(C)C | 3.01
